Out of some 310,000 compounds screened, about 14,000 (4.5%) showed an effect of 50% or more. The effect is printed as a negative number. What follows is part of a selection rich in strong results, with near analogues and random picks from the rest.
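Also: peak tail current of the secondary pulse compared with the same well before compound.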

The target of this test is human ether-à-go-go-related gene (hERG) potassium channel (human, UniProt Q12809). The experiment in a line: primary screen, population patch clamp on CHO cells stably expressing hERG; higher = less effect of the substance.
Sequence of human ether-à-go-go-related gene (hERG) potassium channel (Q12809 whole entry, looked up): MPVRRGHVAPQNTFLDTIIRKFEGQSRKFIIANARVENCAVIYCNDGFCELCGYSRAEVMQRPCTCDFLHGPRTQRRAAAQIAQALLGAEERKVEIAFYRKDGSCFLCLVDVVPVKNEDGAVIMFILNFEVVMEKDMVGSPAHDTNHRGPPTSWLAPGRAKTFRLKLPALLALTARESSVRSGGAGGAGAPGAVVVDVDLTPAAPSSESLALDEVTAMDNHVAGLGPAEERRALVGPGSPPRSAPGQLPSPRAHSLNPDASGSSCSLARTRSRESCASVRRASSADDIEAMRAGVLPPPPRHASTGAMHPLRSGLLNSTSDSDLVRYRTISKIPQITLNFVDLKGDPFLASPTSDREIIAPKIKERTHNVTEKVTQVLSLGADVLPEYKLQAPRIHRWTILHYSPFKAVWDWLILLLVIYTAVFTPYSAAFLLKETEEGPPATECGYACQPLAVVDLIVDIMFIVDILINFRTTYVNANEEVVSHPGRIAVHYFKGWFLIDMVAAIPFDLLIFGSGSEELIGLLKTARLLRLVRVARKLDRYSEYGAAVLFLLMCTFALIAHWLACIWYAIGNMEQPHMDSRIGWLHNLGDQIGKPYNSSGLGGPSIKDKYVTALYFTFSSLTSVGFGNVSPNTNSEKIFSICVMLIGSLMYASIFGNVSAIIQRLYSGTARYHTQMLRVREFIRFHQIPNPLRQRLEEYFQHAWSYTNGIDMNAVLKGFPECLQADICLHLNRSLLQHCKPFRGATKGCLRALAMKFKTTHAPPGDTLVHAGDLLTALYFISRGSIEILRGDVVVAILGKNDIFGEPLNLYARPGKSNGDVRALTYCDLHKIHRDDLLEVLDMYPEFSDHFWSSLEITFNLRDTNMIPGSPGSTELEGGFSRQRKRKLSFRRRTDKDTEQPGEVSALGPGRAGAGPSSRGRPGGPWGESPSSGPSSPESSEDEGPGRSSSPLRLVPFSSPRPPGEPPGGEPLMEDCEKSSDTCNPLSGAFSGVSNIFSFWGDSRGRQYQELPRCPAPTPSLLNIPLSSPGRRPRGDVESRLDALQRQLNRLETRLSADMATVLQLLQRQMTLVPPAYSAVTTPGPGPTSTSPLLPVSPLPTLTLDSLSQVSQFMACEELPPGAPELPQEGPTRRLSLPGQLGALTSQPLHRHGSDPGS
As to `CCOc1ccc(N(CC(=O)NCc2cccnc2)S(=O)(=O)c2ccc(F)cc2)cc1`, the “hERG current change (%, negative = inhibition) at 10uM” value is -13.6%. As for `Cc1nn(C(=O)CN2C(=O)c3ccccc3C2=O)c(C)c1Br`, the “hERG current change (%, negative = inhibition) at 10uM” value was 5.28%. For `Cc1onc(-c2ccccc2)c1C(=O)OCc1nnc(-c2ccc([N+](=O)[O-])cc2)o1`, the “hERG current change (%, negative = inhibition) at 10uM” value was -71.5%.

Turning to `O=C(Nc1ccc(C(=O)NCCCN2CCN(c3ccccc3)CC2)cc1)C1=CSCCO1`, the “hERG current change (%, negative = inhibition) at 10uM” value is given as -38.2%. As for `COc1ccc(CCNC(=O)c2ccc(Cl)c(S(=O)(=O)N3CCCC3)c2)cc1`, the “hERG current change (%, negative = inhibition) at 10uM” value is given as -56.6%. As to `COc1ccc(SC[C@H](Cc2ccccc2)N2CC[C@@H](NC(=O)OCc3ccccc3)CCC2=O)cc1`, the “hERG current change (%, negative = inhibition) at 10uM” value is -10.2%. Regarding `Cn1c(SCc2nc(-c3ccccc3)no2)nnc1-c1ccco1`, the “hERG current change (%, negative = inhibition) at 10uM” value is -18.4%.

In the case of `CC(=O)c1cccc(Nc2c3c(nc4ccccc24)CCC3)c1.Cl`, the “hERG current change (%, negative = inhibition) at 10uM” value was -68.8%.

With `Nc1ccc(-c2ccc(N)c(C(=O)O)c2)cc1C(=O)O`, the “hERG current change (%, negative = inhibition) at 10uM” value is reported as 7.74%.

Turning to `CC(C)(C)[C@H]1CCC(=O)N([C@H](CSc2ccccc2)Cc2ccccc2)CC1`, the “hERG current change (%, negative = inhibition) at 10uM” value was -3.06%. As to `Cc1ccc(S(=O)(=O)Nc2ccc(Cl)cn2)cc1C`, the “hERG current change (%, negative = inhibition) at 10uM” value came to 15%. For the compound `O=C(c1ccccc1-n1cccc1)N1N=C(C(F)F)CC1(O)C(F)F` (stereo not drawn), the “hERG current change (%, negative = inhibition) at 10uM” value is -63.2%. On to `COc1cc(OC)c(CN2CCc3c([nH]c4ccccc34)C2)cc1Br`, for which the “hERG current change (%, negative = inhibition) at 10uM” value is -54.9%.

Turning to `N#CC1=C2SCN(Cc3ccccc3)CN2C(=O)CC1c1cccs1` (stereo not drawn), the “hERG current change (%, negative = inhibition) at 10uM” value is on record as 6.44%. As for `CCc1ccc(CN2CCC(n3nccc3NC(=O)c3ccccc3C)CC2)cc1`, the “hERG current change (%, negative = inhibition) at 10uM” value is recorded as -76.2%. Take `CC(C)NC(=S)N(CCc1ccncc1)C(C)C`: the “hERG current change (%, negative = inhibition) at 10uM” value is on record as 17.3%.

Regarding `C/C(CC(=O)Nc1ccc2c(c1)OCCO2)=N\NC(=O)Cc1ccc(Cl)cc1`, the “hERG current change (%, negative = inhibition) at 10uM” value was determined as 11.2%.

As for `CCOC(=O)C1(CCc2ccccc2)CCN(C(=O)c2cc(C)nc(C)n2)CC1`, the “hERG current change (%, negative = inhibition) at 10uM” value was found to be -11%. Regarding `CCOc1cc(S(=O)(=O)NC2CC(C)(C)NC(C)(C)C2)ccc1F`, the “hERG current change (%, negative = inhibition) at 10uM” value is listed as -9.91%. Regarding `O=C(NCCCN1CCOCC1)c1ccc2c(c1)N(Cc1cccc(Cl)c1)C(=O)CS2`, the “hERG current change (%, negative = inhibition) at 10uM” value was found to be -16.7%.

Regarding `COc1ccccc1C(=O)N1CCC(N2CCN(c3ccccc3)CC2)CC1`, the “hERG current change (%, negative = inhibition) at 10uM” value was -8.58%.

As for `COc1ccc(C2c3ccc4ccccc4c3Oc3ncn(CCCN(C)C)c(=N)c32)cc1` (stereo not drawn), the “hERG current change (%, negative = inhibition) at 10uM” value is -76.4%. In the case of `Cc1ccccc1S(=O)(=O)Cc1ccc(C(=O)NCCN(CC(C)C)CC(C)C)o1`, the “hERG current change (%, negative = inhibition) at 10uM” value is on record as -43.6%.

As for `O=C(Nc1ccc(Cc2ccncc2)cc1)c1ccc(Br)o1`, the “hERG current change (%, negative = inhibition) at 10uM” value was -35.8%. With `NC(=S)N/N=C/c1ccc(C23CC4CC(CC(C4)C2)C3)cc1`, the “hERG current change (%, negative = inhibition) at 10uM” value was 23.2%. As for `O=C(COC(=O)Cc1ccc(F)cc1)NC1CCCC1`, the “hERG current change (%, negative = inhibition) at 10uM” value was 4.84%. For `CC1(C)CC(=O)C(C=NCCN2CCN(C(=S)Nc3ccc(F)cc3)CC2)=C(O)C1` the value was -27.8%; for `COc1cccc(-c2cc(C(=O)N/N=C/c3ccco3)c3ccccc3n2)c1`, -2.76%; for `CC(=O)c1c(C)[nH]c(C(=O)Nc2cc(S(=O)(=O)N3CCCCC3)ccc2C)c1C`, 2.24%.

In the case of `CCOC(=O)c1cc(-c2cc(OC)c(OC)c(OC)c2)nc2c1c(=O)[nH]c(=O)n2Cc1ccccc1`, the “hERG current change (%, negative = inhibition) at 10uM” value is given as 1.34%. In the case of `CC(C)c1ccc(S(=O)(=O)N2CCN(CC(=O)c3ccc(O)c(O)c3)CC2)cc1` it was -24.6%; in that of `O=C1C=CC(=O)N1c1ccc(I)cc1Cl`, 18.9%; in that of `CCN(CC(=O)Nc1ccc(OC)cc1)CC(=O)Nc1cccc(C#N)c1`, 0.389%. Regarding `COc1cccc(CN2CCc3ccc(NC(=O)CCc4ccc(C)cc4)cc3C2)c1O`, the “hERG current change (%, negative = inhibition) at 10uM” value is given as -52.2%. For `CCN(CC)S(=O)(=O)c1ccc(N2CCOCC2)c(NC(=O)c2ccccc2F)c1` the value was -15.8%; for `Cc1cc2c(cc1S(=O)(=O)Nc1cccc(F)c1)n(C)c(=O)c(=O)n2C`, -10.9%; for `O=C(CSc1nnc(NC(=O)c2ccc(F)cc2F)s1)NC1CCCC1`, 17.7%. On to `CC1CC(Nc2ccccc2N)=CC(=O)O1` (stereo not drawn), for which the “hERG current change (%, negative = inhibition) at 10uM” value came to 11.7%.

As to `Cc1ccc(-n2nc3c(=O)n(C(C)C(=O)NCCCc4ccccc4)nc(C)c3c2C)cc1` (stereo not drawn), the “hERG current change (%, negative = inhibition) at 10uM” value is -55.2%.

Regarding `O=C(CNCc1ccc(Cl)cc1)NCc1ccco1.O=C(O)C(=O)O`, the “hERG current change (%, negative = inhibition) at 10uM” value was -17.3%. For `CC(=O)c1cn(CC(=O)NCc2cccnc2)c2ccccc12` the value was 3.67%; for `O=C(NCCc1ccccc1)c1ccc(CS(=O)Cc2cccc(Cl)c2)o1` (stereo not drawn), -6.23%.

Take `O=C(CN1CCCCC1)Nc1cc(S(=O)(=O)N2CCOCC2)ccc1N1CCCC1`: the “hERG current change (%, negative = inhibition) at 10uM” value is 6.08%. In the case of `COC(=O)c1ccccc1S(=O)(=O)N1CCC(C(=O)OC(C)C(=O)Nc2ccccc2OC)CC1` (stereo not drawn), the “hERG current change (%, negative = inhibition) at 10uM” value is -51.3%. On to `Cc1ccc(Nc2ccccc2)nn1`, for which the “hERG current change (%, negative = inhibition) at 10uM” value is listed as 18.6%.
